Source: PubChem BioAssay
Marburg entry inh: blocks Marburg virus binding to or entry into cells. Marburg virus pseudotyped entry inhibition, cell reporter. Potency, µM (doses to about 37.8 µM), for the others: at the top dose activity change, negative = inhibition, most hits filed as inhibitors. 300,000 tested, 1.8% active. AID 540276; calls by dose curve; tested in HEK293 cells; also: potency is read from the fitted curve at half-maximal effect; % is scaled to controls: 0 for no effect and ±100 for the full control effect
SARS PLP yeast: inhibitors of SARS-CoV papain-like protease in yeast. S. cerevisiae expressing SARS-CoV PLpro, growth rescue. 330,000 tested, 0.19% active. Potency, µM (series often up to 32.9 µM), inactives show at the top dose activity, positive = growth rescue, actives largely listed as activators; calls by dose curve; also: potency is read from the fitted curve at half-maximal effect; 0% is about no effect; nearly all actives have a fitted effect of over 55% in size
HCMV antiviral: blocks human cytomegalovirus replication; 410,000 tested, 4.5% active; activity change, negative = inhibition, % at 57.5 µM; HFF cells, HCMV-luciferase reporter, 72 h; active compounds read low; in the data active = activity change below about -60%; inconclusive = no clear call, values can overlap the other calls; inactive = above about -39%; also: % is scaled to controls: 0 for no effect and ±100 for the full control effect
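Human foreskin fibroblasts infected with luciferase-reporter HCMV at MOI 1 PFU/cell, compounds at two doses. Luciferase measured 72 h post infection; normalized to buffer-only basal and Salinomycin (10uM) controls.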
HCV inhibitor: HCV inhibition. Potency, µM (titrated, usually from 41.8 µM), without a hit: top-dose activity change, negative = inhibition, hits mostly inhibitors. 340,000 tested, 3.4% active. AID 651820. Huh7.5.1 HCVcc-Cre infection, luciferase reporter, 44 h; active = well fitted inhibition curve with a large enough effect; inconclusive = small, poorly fitted or top-dose-only effect, or another doubt; inactive = no such curve, though single readings can be large or run the other way; also: potency is read from the fitted curve at half-maximal effect; % is scaled to controls: 0 for no effect and ±100 for the full control effect
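Cells (1,000/well) were plated 4 h before compound, then infected with HCVcc-Cre virus (~0.5 moi). After 44 h further culture, infection was read as luciferase luminescence following a 15 min substrate incubation at room temperature.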
FMDV antiviral: foot and mouth disease virus antiviral activity | FMDV antiviral cell-based qHTS | Potency, µM (titrated, usually from 57.9 µM), for the others: at the top dose activity change, negative = inhibition, actives largely listed as inhibitors | 410,000 tested, 1.2% active | AID 1159524; calls by dose curve; tested in HEK293T cells; also: read-out not given here; potency is read from the fitted curve at half-maximal effect; % is scaled to controls: 0 for no effect and ±100 for the full control effect; nearly all actives have a fitted effect of over 45% in size
LASV entry inh: Lassa virus entry inhibition; Lassa virus pseudotype entry inhibition, cell reporter; Potency, µM (top dose mostly 37.9 µM), inactives show top-dose activity change, negative = inhibition, usual class: inhibitors; 300,000 tested, 1.2% active; calls by dose curve; tested in HEK293 cells; also: potency is read from the fitted curve at half-maximal effect; % is scaled to controls: 0 for no effect and ±100 for the full control effect; nearly all actives have a fitted effect of over 50% in size
* = called active by the depositor; ? = inconclusive; nt = no result given; [ ] = dose if it differs, or a comment. An excerpt weighted towards active compounds, which were near 8% of everything screened.

SMILES | Marburg entry inh | SARS PLP yeast | HCMV antiviral | HCV inhibitor | FMDV antiviral | LASV entry inh
O=C(C1CCN(c2nc3ccc(Br)cc3s2)CC1)N1CCC2(CC1)OCCO2 | ? | 6% | -33 | 3.2µM* | -28% | -13%
CC(C)(C)C(=O)NCC(c1ccc2c(c1)OCO2)N1CCOCC1 (stereo not given) | nt | nt | 24 | nt | -9% | -4%[46.1 µM]
CCOc1ccccc1-c1nc(CN2CCCN(C(=O)c3ccco3)CC2)c(C)o1 | -3% | -7% | -101* | nt | 3% | -11%
c1ccc(C2=NNC(=NC3CC3)SC2)cc1 | ? | -16% | 1 | 1% | nt | 8.2µM*
CC(=O)Oc1ccc2ccccc2c1C(NC(=O)Cc1ccccc1)c1ccc(Cl)cc1 (stereo not given) | ? | -20% | -28 | 10µM* | ? | 5%
Cc1cccc(NC(=O)COc2ccc(Br)cc2/C=N/O)c1 | ? | -18% | 24 | 35µM* | 0% | ?
COc1ccccc1CN(Cc1nc2ccccc2c(=O)[nH]1)S(=O)(=O)c1ccc2ccccc2c1 | ? | 8% | -17 | 35µM* | nt | ?
CCOC(=O)c1ccc(NC(=S)N2CCSC2c2ccc(Br)cc2)cc1 (stereo not given) | 7% | -25% | -61* | ? | 2% | 5%
Cc1ccc(C)c(CSc2nnc3[nH]c(=O)cc(C)n23)c1 | nt | nt | -11 | nt | -12% | 27%[46.1 µM]
O=C(Nc1cccc(C(F)(F)F)c1)C1CCCCC1 | -19% | -12% | 21 | 7% | -22% | -19%
CCOC(=O)c1cccc(NC(=O)CCc2c(C)nc3c4cccnc4nn3c2C)c1 | -14%[46.1 µM] | nt | -6 | nt | ? | 11%[46.1 µM]
Cc1[nH]c2ccccc2c1C1(O)C(=O)N(Cc2ccccc2)c2ccc(Cl)cc21 (stereo not given) | ? | nt | -10 | nt | ? | ?
O=C(NCCn1ccc2ccccc21)c1ccc(S(=O)(=O)N2CCCCC2)cc1 | nt | -17% | -67* | ? | ? | nt
COc1cccc(NC(=O)CSc2nc3c(sc4ccccc43)c(=O)n2CCCN2CCCC2)c1 | nt | ? | -102* | ? | -16% | nt
C=CCSc1nnc2c(n1)[nH]c1c(C)cccc12 | ? | -22% | -37 | 7.9µM* | nt | -4%
CNC(=O)c1csc(-c2cccs2)n1 | 6% | -1% | -25 | 12% | 48% | 12%
CC=C1OC(n2cnc3c(N)ncnc32)C(O)C1O (stereo not given) | nt | nt | 10 | nt | 2% | nt
Cc1ccc(N2C(=O)CC(NNc3nc4ccccc4s3)C2=O)cc1C (stereo not given) | -6% | 2% | -79* | 29% | -19% | -5%
CC1CCC(C(C)C)C(OCC(O)CN2CCN(Cc3ccccc3)CC2)C1 (stereo not given) | ? | -8% | ? | ? | ? | 8.9µM*
CC1(C)Cc2c(sc(N)c2C#N)C(C)(C)N1 | nt | 1% | 1 | 0% | 10% | nt
Cc1[nH]c2ccccc2c1/C=N/Nc1nncn1N | ? | -3% | -64* | -29% | 59% | nt
CCOC(=O)c1cnc(SCC(=O)Nc2sc(C)c(C)c2C#N)nc1N | ? | 0% | -64* | -10% | -8% | ?
O=C(NCCCN1CCN(c2ccc(F)cc2)CC1)Nc1ccccc1Cl | ? | nt | -15 | nt | -9% | -5%[46.1 µM]
N#CC1CC(c2ccccc2)=NN1c1ccccc1[N+](=O)[O-] (stereo not given) | ? | -12% | -64* | ? | 22% | ?
COc1ccc(C2=NN(C(=O)c3cccs3)C(c3ccccc3OC)C2)cc1OC (stereo not given) | ? | 1% | -38 | 10µM* | -15% | ?
C=CCOC(=O)N[C@@H](Cc1ccccc1)C(C(=O)OC)=C(C)NCc1ccccc1 | -11%[14.2 µM] | nt | nt | nt | nt | nt
